# According to PMC7862700, “An all-to-all approach to the identification of sequence-specific readers for epigenetic DNA modifications on cytosine”:
# How the values were obtained:
# Experiment in all cases: DAPPL (digital affinity profiling via proximity ligation, sequencing); 10 mM Tris-HCl pH 7.5, 50 mM NaCl, 1 mM DTT, 4% glycerol, room temperature, 30 min; GST-TFs on glutathione beads, 16-mer random dsDNA library, 0.1% formaldehyde crosslink after washing; high values mean tight binding
# Conditions in all cases: protein: recombinant; tags: N-terminal GST; dsDNA, one strand shown
# FLI1 = target: T1, FLI1 (Homo sapiens, UniProt Q01543 1-452)
# T1 sequence: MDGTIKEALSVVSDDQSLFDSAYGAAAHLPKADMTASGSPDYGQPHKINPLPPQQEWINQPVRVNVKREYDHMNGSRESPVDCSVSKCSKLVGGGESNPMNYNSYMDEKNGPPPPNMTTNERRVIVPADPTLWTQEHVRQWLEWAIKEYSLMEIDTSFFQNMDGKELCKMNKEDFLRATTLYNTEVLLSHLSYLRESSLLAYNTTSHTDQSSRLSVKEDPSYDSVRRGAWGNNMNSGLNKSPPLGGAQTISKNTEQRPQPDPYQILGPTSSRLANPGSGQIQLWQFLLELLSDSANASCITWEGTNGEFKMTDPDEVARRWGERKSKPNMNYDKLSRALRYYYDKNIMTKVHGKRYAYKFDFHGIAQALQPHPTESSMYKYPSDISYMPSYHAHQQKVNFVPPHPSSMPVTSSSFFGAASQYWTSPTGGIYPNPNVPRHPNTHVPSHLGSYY
# How it was run: (§1)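 A tag-only sample was pooled with DNA-barcoded human transcription factors that had been expressed in yeast as GST fusions and captured on glutathione beads. The pools were incubated for 30 min at room temperature with 200 nmole of a random double-stranded 16-mer DNA library in Tris/NaCl/DTT/glycerol buffer, then washed, crosslinked with 0.1% formaldehyde, proximity-ligated (BsaI/T4 ligase, 1 h, 37 °C), PCR-amplified and sequenced on an Illumina NextSeq500. Binding signal is each hexamer's read frequency for a factor divided by its frequency for the tag-only sample.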
# ELK1 = target: T2, ELK1 (Homo sapiens, UniProt P19419 1-428)
# T2 sequence: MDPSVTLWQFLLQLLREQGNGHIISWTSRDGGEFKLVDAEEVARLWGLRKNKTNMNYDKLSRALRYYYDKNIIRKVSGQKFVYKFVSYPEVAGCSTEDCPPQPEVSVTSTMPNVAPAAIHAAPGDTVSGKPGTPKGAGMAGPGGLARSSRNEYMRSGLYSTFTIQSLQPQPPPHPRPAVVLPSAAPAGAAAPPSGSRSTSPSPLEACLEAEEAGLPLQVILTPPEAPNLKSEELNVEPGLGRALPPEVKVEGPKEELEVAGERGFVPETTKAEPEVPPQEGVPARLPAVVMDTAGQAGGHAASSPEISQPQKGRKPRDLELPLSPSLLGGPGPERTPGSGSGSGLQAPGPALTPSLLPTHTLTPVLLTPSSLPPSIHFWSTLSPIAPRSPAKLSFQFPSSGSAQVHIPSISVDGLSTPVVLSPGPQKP
# How it was run: as §1
# GABPA = target: T3, GABPA (Homo sapiens, UniProt Q06546 1-454)
# T3 sequence: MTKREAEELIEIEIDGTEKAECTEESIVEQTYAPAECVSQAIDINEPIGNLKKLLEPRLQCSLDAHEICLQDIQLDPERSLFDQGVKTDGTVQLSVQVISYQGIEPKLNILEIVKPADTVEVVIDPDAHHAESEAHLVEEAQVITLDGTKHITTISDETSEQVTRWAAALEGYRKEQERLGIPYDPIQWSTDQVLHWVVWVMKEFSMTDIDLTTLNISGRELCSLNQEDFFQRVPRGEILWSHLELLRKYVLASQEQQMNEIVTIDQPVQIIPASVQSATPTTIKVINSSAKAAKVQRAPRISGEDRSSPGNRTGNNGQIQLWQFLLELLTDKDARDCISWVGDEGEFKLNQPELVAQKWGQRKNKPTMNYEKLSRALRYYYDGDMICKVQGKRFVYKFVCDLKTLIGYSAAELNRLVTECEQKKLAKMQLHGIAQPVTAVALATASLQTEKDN
# How it was run: as §1
# ERG = target: T4, ERG (Homo sapiens, UniProt P11308 1-479)
# T4 sequence: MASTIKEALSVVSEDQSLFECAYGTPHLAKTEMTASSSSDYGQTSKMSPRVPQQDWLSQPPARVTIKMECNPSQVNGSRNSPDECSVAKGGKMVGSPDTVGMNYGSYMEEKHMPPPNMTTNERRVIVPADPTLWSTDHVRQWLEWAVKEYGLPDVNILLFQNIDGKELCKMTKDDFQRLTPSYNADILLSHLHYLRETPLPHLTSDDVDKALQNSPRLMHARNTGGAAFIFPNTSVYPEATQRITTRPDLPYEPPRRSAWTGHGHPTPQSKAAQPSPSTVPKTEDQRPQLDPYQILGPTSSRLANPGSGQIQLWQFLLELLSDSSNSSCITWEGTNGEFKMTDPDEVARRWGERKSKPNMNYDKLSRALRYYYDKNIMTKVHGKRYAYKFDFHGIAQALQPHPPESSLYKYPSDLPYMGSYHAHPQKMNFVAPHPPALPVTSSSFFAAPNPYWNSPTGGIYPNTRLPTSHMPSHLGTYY
# How it was run: as §1
# ELF1 = ELF1 (Homo sapiens, UniProt P32519 1-619)
# How it was run: as §1
# EHF = target: T5, EHF (Homo sapiens, UniProt Q9NZC4 1-300)
# T5 sequence: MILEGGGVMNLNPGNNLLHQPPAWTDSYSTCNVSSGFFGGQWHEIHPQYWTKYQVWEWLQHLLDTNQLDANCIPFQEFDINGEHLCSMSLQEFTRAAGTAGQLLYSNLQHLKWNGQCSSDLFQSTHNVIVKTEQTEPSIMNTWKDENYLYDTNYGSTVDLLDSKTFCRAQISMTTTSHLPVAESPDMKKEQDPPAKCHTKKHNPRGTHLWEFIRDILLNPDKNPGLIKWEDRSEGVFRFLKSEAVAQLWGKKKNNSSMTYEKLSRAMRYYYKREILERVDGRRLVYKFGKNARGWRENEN
# How it was run: as §1
# SPI1 = SPI1 (Homo sapiens, UniProt P17947 1-270)
# How it was run: as §1
# SPIB = SPIB (Homo sapiens, UniProt Q01892 1-262)
# How it was run: as §1
# ELK3 = target: T6, ELK3 (Homo sapiens, UniProt P41970 1-407)
# T6 sequence: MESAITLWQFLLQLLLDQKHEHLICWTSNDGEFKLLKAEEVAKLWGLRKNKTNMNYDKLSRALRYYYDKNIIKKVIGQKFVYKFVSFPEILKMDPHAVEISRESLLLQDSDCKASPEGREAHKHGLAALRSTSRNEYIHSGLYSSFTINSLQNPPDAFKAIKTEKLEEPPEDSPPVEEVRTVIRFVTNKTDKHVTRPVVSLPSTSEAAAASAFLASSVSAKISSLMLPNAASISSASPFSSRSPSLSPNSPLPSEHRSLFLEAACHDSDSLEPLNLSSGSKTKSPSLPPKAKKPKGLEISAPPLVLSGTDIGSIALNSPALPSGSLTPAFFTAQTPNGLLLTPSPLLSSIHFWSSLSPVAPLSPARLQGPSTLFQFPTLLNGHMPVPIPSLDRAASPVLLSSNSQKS
# How it was run: as §1
# FEV = target: T7, FEV (Homo sapiens, UniProt Q99581 1-238)
# T7 sequence: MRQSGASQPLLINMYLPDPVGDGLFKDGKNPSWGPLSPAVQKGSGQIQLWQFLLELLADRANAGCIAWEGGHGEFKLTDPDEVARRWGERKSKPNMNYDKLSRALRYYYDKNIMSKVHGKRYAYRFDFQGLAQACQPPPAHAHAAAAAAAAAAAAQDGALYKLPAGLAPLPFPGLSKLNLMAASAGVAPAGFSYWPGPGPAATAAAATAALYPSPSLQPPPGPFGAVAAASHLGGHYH
# How it was run: as §1
# ETV5 = ETV5 (Homo sapiens, UniProt P41161 1-510)
# How it was run: as §1
# SPIC = target: T8, SPIC (Homo sapiens, UniProt Q8N5J4 1-248)
# T8 sequence: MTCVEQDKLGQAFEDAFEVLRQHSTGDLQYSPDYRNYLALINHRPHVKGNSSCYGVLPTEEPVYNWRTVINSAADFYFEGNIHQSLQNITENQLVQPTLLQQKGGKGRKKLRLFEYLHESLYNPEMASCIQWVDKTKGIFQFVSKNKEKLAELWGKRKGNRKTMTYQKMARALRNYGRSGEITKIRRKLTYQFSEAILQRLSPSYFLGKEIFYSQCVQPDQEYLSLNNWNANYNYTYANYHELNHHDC
# How it was run: as §1
# ELF4 = ELF4 (Homo sapiens, UniProt Q99607 1-663)
# How it was run: as §1
# ELK4 = target: T9, ELK4 (Homo sapiens, UniProt P28324-2 1-405)
# T9 sequence: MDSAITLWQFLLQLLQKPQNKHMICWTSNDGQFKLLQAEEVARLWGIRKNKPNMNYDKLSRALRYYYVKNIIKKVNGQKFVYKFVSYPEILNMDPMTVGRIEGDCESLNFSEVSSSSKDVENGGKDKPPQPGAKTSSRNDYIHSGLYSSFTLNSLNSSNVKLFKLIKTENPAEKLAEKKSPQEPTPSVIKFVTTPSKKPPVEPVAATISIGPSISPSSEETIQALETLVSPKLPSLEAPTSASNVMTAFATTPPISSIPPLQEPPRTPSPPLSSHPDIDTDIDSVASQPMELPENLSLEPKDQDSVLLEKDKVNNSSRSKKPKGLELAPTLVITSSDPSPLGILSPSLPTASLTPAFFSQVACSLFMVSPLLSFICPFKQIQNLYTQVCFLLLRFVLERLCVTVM
# How it was run: as §1
# ETV2 = target: T10, ETV2 (Homo sapiens, UniProt O00321 1-342)
# T10 sequence: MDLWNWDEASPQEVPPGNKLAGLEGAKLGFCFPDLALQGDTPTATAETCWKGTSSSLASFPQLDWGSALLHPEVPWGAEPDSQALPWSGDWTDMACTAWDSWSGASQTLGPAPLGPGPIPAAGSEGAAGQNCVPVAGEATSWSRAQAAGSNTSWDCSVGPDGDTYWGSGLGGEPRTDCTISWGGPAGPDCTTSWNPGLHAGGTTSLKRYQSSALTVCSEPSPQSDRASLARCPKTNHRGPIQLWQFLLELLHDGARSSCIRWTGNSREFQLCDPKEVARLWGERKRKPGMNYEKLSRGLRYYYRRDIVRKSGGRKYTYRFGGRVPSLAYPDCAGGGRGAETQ
# How it was run: as §1
# ELF3 = target: T11, ELF3 (Homo sapiens, UniProt P78545 1-371)
# T11 sequence: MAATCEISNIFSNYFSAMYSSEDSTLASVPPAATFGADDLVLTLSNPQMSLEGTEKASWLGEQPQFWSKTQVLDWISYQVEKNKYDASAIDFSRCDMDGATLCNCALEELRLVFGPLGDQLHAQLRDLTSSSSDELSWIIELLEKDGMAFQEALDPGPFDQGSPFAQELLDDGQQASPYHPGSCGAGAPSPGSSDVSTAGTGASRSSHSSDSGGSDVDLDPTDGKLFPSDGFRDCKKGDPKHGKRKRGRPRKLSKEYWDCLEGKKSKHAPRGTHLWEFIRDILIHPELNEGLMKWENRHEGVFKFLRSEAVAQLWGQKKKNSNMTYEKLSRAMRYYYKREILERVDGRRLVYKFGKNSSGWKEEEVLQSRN
# How it was run: as §1
# CRX = CRX (Homo sapiens, UniProt O43186 1-299)
# How it was run: as §1
# ETV1 = ETV1 (Homo sapiens, UniProt P50549 1-477)
# How it was run: as §1
# Chain of ELF4 (Q99607 whole entry): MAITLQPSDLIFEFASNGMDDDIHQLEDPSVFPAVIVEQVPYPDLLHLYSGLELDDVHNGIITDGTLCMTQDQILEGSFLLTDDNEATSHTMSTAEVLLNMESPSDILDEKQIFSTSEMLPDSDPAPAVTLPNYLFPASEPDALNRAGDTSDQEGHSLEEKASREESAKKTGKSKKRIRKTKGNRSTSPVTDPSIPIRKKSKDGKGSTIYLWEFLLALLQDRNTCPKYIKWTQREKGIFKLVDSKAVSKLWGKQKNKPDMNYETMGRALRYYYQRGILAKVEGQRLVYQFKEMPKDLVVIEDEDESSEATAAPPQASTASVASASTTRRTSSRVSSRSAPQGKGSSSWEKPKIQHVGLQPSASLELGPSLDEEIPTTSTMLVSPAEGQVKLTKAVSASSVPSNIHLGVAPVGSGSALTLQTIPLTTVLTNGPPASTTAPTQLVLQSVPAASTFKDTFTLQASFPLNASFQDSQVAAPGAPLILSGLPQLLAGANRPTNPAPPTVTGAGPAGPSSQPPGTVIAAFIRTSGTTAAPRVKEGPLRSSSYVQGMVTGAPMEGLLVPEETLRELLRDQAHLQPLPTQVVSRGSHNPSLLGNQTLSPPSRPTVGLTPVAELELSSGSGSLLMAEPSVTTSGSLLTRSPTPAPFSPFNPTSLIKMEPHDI
# Chain of ETV1 (P50549 whole entry): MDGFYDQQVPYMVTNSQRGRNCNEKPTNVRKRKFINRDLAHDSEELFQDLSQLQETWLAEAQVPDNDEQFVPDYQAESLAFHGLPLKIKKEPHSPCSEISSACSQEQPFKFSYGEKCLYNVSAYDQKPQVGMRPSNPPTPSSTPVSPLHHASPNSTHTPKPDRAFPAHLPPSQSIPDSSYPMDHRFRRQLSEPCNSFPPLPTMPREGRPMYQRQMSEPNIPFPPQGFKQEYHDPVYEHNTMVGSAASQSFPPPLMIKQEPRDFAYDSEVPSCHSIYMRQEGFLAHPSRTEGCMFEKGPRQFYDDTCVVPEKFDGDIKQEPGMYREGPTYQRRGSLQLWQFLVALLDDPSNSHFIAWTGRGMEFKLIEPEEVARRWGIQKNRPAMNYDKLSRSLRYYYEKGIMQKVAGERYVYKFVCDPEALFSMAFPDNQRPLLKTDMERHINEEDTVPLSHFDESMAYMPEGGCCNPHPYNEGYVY
# Chain of ETV5 (P41161 whole entry): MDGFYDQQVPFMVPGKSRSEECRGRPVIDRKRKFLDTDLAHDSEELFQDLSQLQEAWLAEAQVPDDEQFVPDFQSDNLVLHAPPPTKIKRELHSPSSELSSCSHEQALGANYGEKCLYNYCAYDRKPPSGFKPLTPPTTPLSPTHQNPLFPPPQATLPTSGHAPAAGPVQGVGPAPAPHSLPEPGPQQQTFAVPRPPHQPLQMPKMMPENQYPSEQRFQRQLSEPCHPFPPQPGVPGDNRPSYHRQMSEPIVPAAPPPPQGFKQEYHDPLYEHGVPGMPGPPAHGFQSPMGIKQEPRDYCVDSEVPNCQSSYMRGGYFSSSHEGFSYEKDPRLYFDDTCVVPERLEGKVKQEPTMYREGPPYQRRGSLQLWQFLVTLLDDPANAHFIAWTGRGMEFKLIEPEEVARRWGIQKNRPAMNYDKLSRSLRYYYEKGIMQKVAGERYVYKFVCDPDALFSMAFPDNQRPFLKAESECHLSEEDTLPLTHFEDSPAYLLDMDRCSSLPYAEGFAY
# Chain of SPIB (Q01892 whole entry): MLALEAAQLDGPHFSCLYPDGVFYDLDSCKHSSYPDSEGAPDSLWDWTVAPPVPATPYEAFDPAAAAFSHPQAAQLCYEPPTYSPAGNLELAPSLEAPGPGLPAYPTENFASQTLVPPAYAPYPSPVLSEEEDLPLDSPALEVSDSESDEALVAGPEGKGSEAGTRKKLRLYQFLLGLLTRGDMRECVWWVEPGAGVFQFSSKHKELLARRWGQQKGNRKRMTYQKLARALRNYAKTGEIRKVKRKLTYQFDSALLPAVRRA
# Chain of CRX (O43186 whole entry): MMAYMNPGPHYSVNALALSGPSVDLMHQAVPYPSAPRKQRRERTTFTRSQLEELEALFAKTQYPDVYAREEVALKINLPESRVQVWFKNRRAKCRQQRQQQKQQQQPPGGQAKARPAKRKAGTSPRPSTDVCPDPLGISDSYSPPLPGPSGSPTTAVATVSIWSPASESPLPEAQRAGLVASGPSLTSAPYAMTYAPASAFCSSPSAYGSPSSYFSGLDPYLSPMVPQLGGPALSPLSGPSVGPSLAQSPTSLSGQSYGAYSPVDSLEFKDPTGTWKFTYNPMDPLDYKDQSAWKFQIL
# Chain of ELF1 (P32519 whole entry): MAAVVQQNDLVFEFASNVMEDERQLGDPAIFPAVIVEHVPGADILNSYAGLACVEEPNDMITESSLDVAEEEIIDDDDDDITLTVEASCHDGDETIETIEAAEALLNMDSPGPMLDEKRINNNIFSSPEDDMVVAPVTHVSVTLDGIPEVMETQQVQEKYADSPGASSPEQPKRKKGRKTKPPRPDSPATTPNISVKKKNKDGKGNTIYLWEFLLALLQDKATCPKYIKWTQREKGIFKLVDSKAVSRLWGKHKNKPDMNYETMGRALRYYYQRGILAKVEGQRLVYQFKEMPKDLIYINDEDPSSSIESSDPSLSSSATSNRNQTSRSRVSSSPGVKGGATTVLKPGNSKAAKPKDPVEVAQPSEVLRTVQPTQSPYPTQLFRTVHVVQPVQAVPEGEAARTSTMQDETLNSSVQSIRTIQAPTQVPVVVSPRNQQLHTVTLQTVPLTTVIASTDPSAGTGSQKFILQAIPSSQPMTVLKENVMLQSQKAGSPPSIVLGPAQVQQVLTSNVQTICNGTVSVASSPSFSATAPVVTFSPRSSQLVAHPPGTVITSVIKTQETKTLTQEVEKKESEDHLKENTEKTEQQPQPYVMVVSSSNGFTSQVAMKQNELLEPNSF
Sequence,binding signal (FLI1),binding signal (ELK1),binding signal (GABPA),binding signal (ERG),binding signal (ELF1),binding signal (EHF),binding signal (SPI1),binding signal (SPIB),binding signal (ELK3),binding signal (FEV),binding signal (ETV5),binding signal (SPIC),binding signal (ELF4),binding signal (ELK4),binding signal (ETV2),binding signal (ELF3),binding signal (CRX),binding signal (ETV1)
ATACGT,"1.12 fold enrichment (6-mer frequency, TF over GST control)","1.14 fold enrichment (6-mer frequency, TF over GST control)","1.11 fold enrichment (6-mer frequency, TF over GST control)","1.09 fold enrichment (6-mer frequency, TF over GST control)","1.11 fold enrichment (6-mer frequency, TF over GST control)","1.24 fold enrichment (6-mer frequency, TF over GST control)","1.06 fold enrichment (6-mer frequency, TF over GST control)","1.13 fold enrichment (6-mer frequency, TF over GST control)","1.12 fold enrichment (6-mer frequency, TF over GST control)","1.11 fold enrichment (6-mer frequency, TF over GST control)","1.13 fold enrichment (6-mer frequency, TF over GST control)","1.09 fold enrichment (6-mer frequency, TF over GST control)","1.08 fold enrichment (6-mer frequency, TF over GST control)","1.15 fold enrichment (6-mer frequency, TF over GST control)","1.04 fold enrichment (6-mer frequency, TF over GST control)","1.1 fold enrichment (6-mer frequency, TF over GST control)","1.01 fold enrichment (6-mer frequency, TF over GST control)","1.13 fold enrichment (6-mer frequency, TF over GST control)"
ACCGCC,"1.38 fold enrichment (6-mer frequency, TF over GST control)","1.23 fold enrichment (6-mer frequency, TF over GST control)","1.35 fold enrichment (6-mer frequency, TF over GST control)","1.27 fold enrichment (6-mer frequency, TF over GST control)","1.29 fold enrichment (6-mer frequency, TF over GST control)","1.36 fold enrichment (6-mer frequency, TF over GST control)","1.19 fold enrichment (6-mer frequency, TF over GST control)","1.13 fold enrichment (6-mer frequency, TF over GST control)","1.3 fold enrichment (6-mer frequency, TF over GST control)","1.32 fold enrichment (6-mer frequency, TF over GST control)","1.23 fold enrichment (6-mer frequency, TF over GST control)","1.16 fold enrichment (6-mer frequency, TF over GST control)","1.38 fold enrichment (6-mer frequency, TF over GST control)","1.23 fold enrichment (6-mer frequency, TF over GST control)","1.13 fold enrichment (6-mer frequency, TF over GST control)","1.33 fold enrichment (6-mer frequency, TF over GST control)","1.01 fold enrichment (6-mer frequency, TF over GST control)","1.05 fold enrichment (6-mer frequency, TF over GST control)"
